# Results taken from ChEMBL document CHEMBL4513146, “CO-ADD screening of Karazin Kharkiv National University (Ukraine) compounds”.
# Measured potencies and affinities stand elsewhere.
# Tests used:
# Klebsiella pneumoniae = conditions: Concentration 32 ug.mL-1;; ASSAY_TEST Inhibition of Bacterial Growth; detection method Absorption (OD600); MEDIA CAMHB; plate type 384well; NBS; CORNING #3640; time 18 hr
# Candida albicans = conditions: Concentration 32 ug.mL-1; ASSAY_TEST Inhibition of Fungal Growth; detection method Absorption (OD530)
# Cryptococcus neoformans = conditions: Concentration 32 ug.mL-1; ASSAY_TEST Inhibition of Fungal Growth; detection method Resazurin; Absorption (OD600-OD570); plate type 384well; NBS; CORNING #3640
SMILES,Inhibition (Klebsiella pneumoniae),Inhibition (Candida albicans),Inhibition (Cryptococcus neoformans)
Cc1cc(C)c(NC(=O)Cn2nc3c(Sc4ccccc4)nccn3c2=O)c(C)c1,-3.36%,5.92%,-6.18%
Cn1c(=O)c2sccc2n2c(=O)n(Cc3cccc(Br)c3)nc12,5.37%,10.92%,-9.95%
O=C(CCc1nnc2c3cc(-c4ccc(F)cc4)nn3ccn12)NCc1ccccc1Cl,1.44%,9.78%,-27.21%
CCCNC(=O)Cn1nc2n(Cc3cccs3)c(=O)c3sccc3n2c1=O,9.05%,-0.4%,-15.54%
CCOC(=O)c1ccc(NC(=O)Cn2nc3ccc(-c4ccc(Cl)cc4)nn3c2=O)cc1,8.58%,-0.49%,-7.91%
CCOc1ccccc1NC(=O)Cn1nc2c(Oc3ccccc3)nccn2c1=O,5.91%,2.77%,-10.21%
O=C(Cn1nc2c(N3CCOCC3)nccn2c1=O)NCc1cc(F)cc(F)c1,6.28%,4.54%,-8.22%
O=C(Cn1nc2ccc(Sc3ccccc3)nn2c1=O)Nc1ccc(F)c(Cl)c1,8.09%,1.47%,-7.06%
COC(=O)c1ccc(NC(=O)Cn2nc3c(Oc4ccccc4C)nccn3c2=O)cc1,-1.16%,1.31%,-4.07%
COc1ccc(OC)c(NC(=O)Cn2nc3c4cc(-c5ccc(Cl)cc5)nn4ccn3c2=O)c1,3.06%,-0.3%,-21.9%
CC(C)c1ccc(N(Cc2cccc(Cl)c2)S(=O)(=O)c2cccn3cnnc23)cc1,-3.32%,3.48%,-7.96%
Cc1nnc2c(S(=O)(=O)N(Cc3cccc(Cl)c3)c3ccc(F)c(F)c3)cccn12,3.16%,2.06%,-7.4%
CCCCN(C)c1ccc2nnc(CCc3nc(-c4ccc(OCc5ccccc5)cc4)no3)n2n1,3.94%,9.14%,-39.2%
Cc1ccc(-c2ccc3nn(Cc4ccc(Cl)cc4)c(=O)n3n2)cc1C,5.62%,5.2%,-10.05%
O=C(Cn1nc2ccc(-c3ccc(Cl)cc3)nn2c1=O)N1CCN(c2ccc(F)cc2)CC1,-0.53%,2.31%,-8.76%
O=c1n(Cc2ccccc2F)nc2ccc(S(=O)(=O)N3CCCCCC3)cn12,2.58%,0.84%,-9.24%
CCCCc1ccc(NC(=O)Cn2nc3c(Sc4ccccc4CC)nccn3c2=O)cc1,-8.8%,24.82%,-8.24%
O=S(=O)(c1cccn2cnnc12)N(Cc1ccc(F)cc1)c1ccc(F)cc1,4.83%,2.44%,-6.17%
Cc1ccc(-c2cc3c4nn(CC(=O)NCc5ccc(Cl)cc5)c(=O)n4ccn3n2)cc1C,7.6%,2%,-10.6%
COc1ccccc1Cn1c(=O)c2sccc2n2c(=O)n(Cc3ccccc3)nc12,5.78%,-0.06%,-28.67%
CCC(C)NC(=O)c1ccc2c(=O)n(CCC(C)C)c3nn(CC#N)c(=O)n3c2c1 (centres undefined),14.77%,0.65%,-22.02%
COc1ccc(CCNC(=O)Cn2nc3c(N4CCOCC4)nccn3c2=O)cc1OC,17.72%,2.21%,-10.16%
Cc1ccc(NC(=O)Cn2nc3c(Oc4ccccc4C)nccn3c2=O)cc1F,11.18%,-0.61%,-11.02%
COc1cc(Cl)c(C)cc1NC(=O)Cn1nc2ccc(SC(C)(C)C)nn2c1=O,11.93%,3.05%,-11.08%
CCOc1ccc(-n2ccn3c(SCC(=O)Nc4cccc(CC)c4)nnc3c2=O)cc1,-1.92%,12.86%,-9.18%
Cc1cc(C)cc(Nc2nc(C)cc3nn(CC(=O)N(C)c4cccc(C)c4)c(=O)n23)c1,7.61%,2.11%,-3.53%
O=c1c2sccc2n2c(=O)n(Cc3cccc(Cl)c3)nc2n1CCc1ccccc1,11.95%,1.58%,-33.74%
COc1ccc(CNC(=O)Cn2nc3c(SCc4ccc(Cl)cc4)nccn3c2=O)cc1,2.51%,1.91%,-11.5%
